Laboratory results: PubChem BioAssay
Calls of active or inactive are those of the source.

Tested on: not listed separately
Experiment: modulators of S6 phosphorylation in cells, primary screen, cell-based, A549, cytoblot, luminescence, serum-stimulated (AID 1158);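 note: serum-stimulated A549 lung adenocarcinoma cells; signal is phosphorylated S6 detected by cytoblot immunostaining with HRP secondary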
Conditions: A549 phospho-S6 cytoblot, 5 h, higher = more signal

SMILES | z-score
CCCCN1CC=CC23O[C@@H]4C=CCCOC(=O)C4[C@H]2C(=O)N(CCCO)[C@@H]3C1=O (stereo partly drawn) | 0.243
C=CC[C@@]1(C(=O)OC)N=C(c2ccc(OCCCO)cc2)O[C@@H]1c1ccccc1CN=[N+]=[N-] | 1.79
C=CC[C@@]1(C(N)=O)N=C(c2ccc(OCCCO)cc2)O[C@@H]1c1ccccc1N=[N+]=[N-] | 0.305
Cc1ccc(N2C(=O)c3ccccc3[C@@H](C(=O)NCC(C)C)[C@@H]2c2ccc(CO)cc2)nc1 | 0.0174
CN1C(=O)C2C=CC(C(O)c3ccc(Br)cc3)N(Nc3ccccc3)C2C1=O (stereo not drawn) | -0.595
CCCC[C@@H]1C[C@H]1[C@@H](NC(=O)c1ccccc1)c1ccccc1 | -0.943
CN(C)CCCCCCNC(=O)[C@@H]1C[C@@H]2C(=O)NCC(=O)N2[C@@H]1c1cccc(OCCO)c1 | 0.0964
COC(=O)c1c(CC[C@@H](CO)NC(=O)Nc2ncn[nH]2)oc(C(=O)Cc2ccccc2)c1C(=O)OC | 0.0642
COC(=O)[C@@]1(Cc2ccc(F)cc2)[C@H]2c3cc(C(=O)N4CCCC4)n(CCc4ccc(OC)c(Br)c4)c3C[C@H]2CN1C(=O)c1ccccc1 | 0.0028
[N-]=[N+]=NCc1ccccc1[C@@H]1OC(c2ccc(OCCCO)cc2)=N[C@]1(Cc1ccccc1N=[N+]=[N-])C(N)=O | -0.0826
C#C[C@H](O[Si](C#CCCCCCC)(C(C)C)C(C)C)c1ccccc1 | 0.482
CC(=O)NCCCC[C@@H]1NC(=O)[C@@H]2C[C@H](C(=O)NCc3ccc(F)cc3)[C@H](c3ccc(O)cc3)N2C1=O | -0.0125
CC(C)C[C@@H]1NC(=O)[C@@H]2C[C@H](C(=O)NCCCCN(C)C)[C@H](c3ccc(O)cc3)N2C1=O | 0.0488
COCCOC(=O)N1C(=O)[C@@]2(c3cc(C#Cc4ccc(OC)cc4)ccc31)[C@H](c1ccc(O)cc1)N1[C@H](c3ccccc3)[C@H](c3ccccc3)OC(=O)[C@H]1[C@@H]2C(=O)N1CCN(c2ncccn2)CC1 | -0.63
CCOC(=O)C1=CC[C@@H](c2cccc(Cl)c2)N(S(=O)(=O)c2ccc(C)cc2)[C@H]1c1ccc(C#N)cc1 | -0.438

Target: NADPH oxidase 2 (Homo sapiens) (UniProt P04839)
Sequence (P04839 whole entry, looked up): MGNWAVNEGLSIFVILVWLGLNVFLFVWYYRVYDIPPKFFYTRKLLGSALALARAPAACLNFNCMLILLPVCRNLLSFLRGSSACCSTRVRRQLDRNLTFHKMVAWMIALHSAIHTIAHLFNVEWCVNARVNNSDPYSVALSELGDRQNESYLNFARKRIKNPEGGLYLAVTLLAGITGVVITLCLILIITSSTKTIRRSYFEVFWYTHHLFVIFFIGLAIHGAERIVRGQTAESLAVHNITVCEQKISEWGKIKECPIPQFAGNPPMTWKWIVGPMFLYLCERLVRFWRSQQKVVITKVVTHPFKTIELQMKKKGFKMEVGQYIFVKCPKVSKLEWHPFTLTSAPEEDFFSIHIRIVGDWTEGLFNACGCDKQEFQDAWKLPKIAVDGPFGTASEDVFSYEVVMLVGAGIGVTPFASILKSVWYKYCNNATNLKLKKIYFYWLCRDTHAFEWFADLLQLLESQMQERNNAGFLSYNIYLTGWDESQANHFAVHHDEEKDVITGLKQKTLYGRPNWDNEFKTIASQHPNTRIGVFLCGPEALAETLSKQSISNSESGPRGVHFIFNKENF
Experiment: NOX2-dependent H2O2 signal modulators, primary screen, NOX inhibitor project, cell-based, HEK293-NOX2, PMA-stimulated, Amplex Red fluorescence (AID 1159); note: test concentration not given here
Conditions: 45 min, higher = more signal, called active from +8 up or from −8 down

SMILES | z-score
COC(=O)c1c2oc(c1C(=O)OC)C(=O)N[C@H](Cc1ccccc1)Cn1nncc1C1(CCCCC1)NC(=O)N[C@H](CO)CC2 | -2.86 (inactive)
CCOC1=C2C(c3ccc(C)cc3)N(S(=O)(=O)c3ccc(C)cc3)CC2n2c(=O)n(-c3ccccc3)c(=O)n2C1 (stereo not drawn) | 1.22 (inactive)
C[C@H]1C2[C@H](Cc3ccccc3)NC(=O)[C@]23C(=O)N[C@H](Cc2ccccc2)C(=O)N[C@H](Cc2ccccc2)C(=O)NC/C=C/CCC/C=C/C3[C@@H]2O[C@]12C (stereo partly drawn) | 0.563 (inactive)
Cc1ccc(S[C@]2(C(=O)NCCCN(C)C)CC(=O)N(C(C)C)[C@@H]2c2ccc(CO)cc2I)cc1 | 0.347 (inactive)
O=C1O[C@@H](c2ccccc2)[C@@H](c2ccccc2)N2[C@@H](c3ccc(O)cc3)[C@]3(C(=O)Nc4ccccc43)[C@@H](C(=O)N3CCCCCCC3)[C@H]12 | 0.915 (inactive)
COc1ccc(C#Cc2ccc3c(c2)[C@]2(C(=O)N3)[C@H](C(=O)N3CCN(c4ncccn4)CC3)[C@H]3C(=O)O[C@H](c4ccccc4)[C@H](c4ccccc4)N3[C@@H]2c2ccc(O)cc2)cc1 | 1.25 (inactive)
COCCCNC(=O)[C@@]1(C)c2ccccc2C(=O)N(Cc2ccccc2)[C@H]1c1ccc(CO)cc1 | -1.63 (inactive)
C=CCC(OC(C)=O)[C@@H]1[C@@H](N(Cc2cc3ccccc3o2)C(=O)c2cccc3ccccc23)c2cc(OCCCO)ccc2N1C(=O)Cc1ccc(OC)cc1 (stereo partly drawn) | -1.79 (inactive)
CC1CC/C=C\[C@H]2OC34C=CCN(c5ccc6ccccc6c5)C(=O)[C@H]3N(CCCCCO)C(=O)[C@@H]4C2C(=O)O1 (stereo partly drawn) | 0.718 (inactive)
CN(C)CCCC[C@@H]1NC(=O)[C@@H]2C[C@H](C(=O)NCCCCCN)[C@H](c3ccc(O)cc3)N2C1=O | -0.487 (inactive)
CC(=O)n1cc(C(O)C2C=CC3C(=O)N(c4ccccc4)C(=O)C3N2Nc2ccc(C#N)cc2)c2ccccc21 (stereo not drawn) | -1.15 (inactive)
COc1cc(NN2C(C(O)c3ccccc3)C=CC3C(=O)N(c4ccccc4)C(=O)C32)cc(OC)c1OC (stereo not drawn) | -3.61 (inactive)
C/C=C/[C@H](CCn1cc([C@H](O)c2ccccc2)nn1)[Si](C)(C)c1ccc(OC)cc1 | 0.576 (inactive)
